# Test results published in PubChem BioAssay AID651965 (National Center for Advancing Translational Sciences (NCATS), 2013).
# Out of some 340,000 compounds screened, about 6,400 (1.9%) were called active. Another 4% or so got no clear call; they are omitted. The call rests on the fitted dose curve; in most records, active means well fitted falling curve with a large enough effect; inconclusive means small, poorly fitted or top-dose-only effect; inactive means no such curve, though single readings can be large or run the other way. Shown is part of a subset that was picked to be rich in actives.
# Target: ATP-dependent Clp protease proteolytic subunit (Bacillus subtilis (strain 168)) (UniProt P80244)
# Sequence (P80244 whole entry, looked up): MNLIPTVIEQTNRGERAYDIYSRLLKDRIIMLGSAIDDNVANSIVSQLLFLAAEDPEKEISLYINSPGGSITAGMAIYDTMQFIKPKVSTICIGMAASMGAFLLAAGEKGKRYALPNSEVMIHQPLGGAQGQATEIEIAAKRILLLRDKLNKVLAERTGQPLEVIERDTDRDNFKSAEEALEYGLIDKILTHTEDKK
# Assay: qHTS Assay for Activators of ClpP; further: the source files actives as falling curves though it sought activators and does not explain the sign; nearly all actives have a fitted effect of over 65% in size
# Settings: purified B. subtilis ClpP, FRET peptide cleavage, 20 min; series mostly up to 57.5 µM; activity change, negative = active: at the top concentration
# Method in brief: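 Buffer: 100 mM Tris/HCl pH8, 100 mM KCl, 0.05% low protease BSA, 2.5% glycerol, 0.01% Tween-20. ClpP 10 microg/mL final; 20 min RT; delta FRET normalized to ADEP and DMSO controls.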
# Potency means the concentration at half of the fitted maximal effect.
SMILES,"activity change, negative = active",Potency
COc1ccc(Cn2ccn(CC(=O)Nc3cc(C)ccc3C)c(=O)c2=O)cc1,-1.9% (inactive),–
CC(=O)Nc1cccc(Nc2ccc(C#N)cc2)c1,-22.8% (inactive),–
O=C(NCCOc1ccccc1)N1[C@H]2CC[C@@H]1C=C(c1ccc(F)cc1OCc1ccccc1)C2,-2.32% (inactive),–
NC(c1csc(NC(=O)Nc2cccc(C(F)(F)F)c2)n1)C1CCCCC1 (stereo not drawn),1.19% (inactive),–
COCc1cccc(-c2csc(C(O)c3ccc(F)cc3)n2)c1 (stereo not drawn),-7.81% (inactive),–
Oc1ccc(-c2[nH]ncc2-c2nc3ccccc3s2)c(O)c1,-25.2% (inactive),–
Cc1cccn2c(=O)c3cc(C(=O)N4COCC4(C)C)n(C)c3nc12,–,28.2 µM (active)
O=C(O)c1ccc(/C=N/NC(=O)c2ccc(Br)cc2)cc1,-2.02% (inactive),–
CC1(C)Cc2c(sc(NC(=O)C(=O)N3CCOCC3)c2C#N)CO1,-0.519% (inactive),–
CCOC(=O)c1c(NC(=O)c2ccc(S(=O)(=O)N(CC)CC)cc2)sc2c1CCCCC2,-3.63% (inactive),–
COc1ccccc1CNC(=O)c1ccc(NC(=O)N2CC(C)Sc3ccccc32)cc1 (stereo not drawn),-7.1% (inactive),–
CCCn1c(=N)c(C(=O)NCc2ccccc2)cc2c(=O)n3cccc(C)c3nc21,4.76% (inactive),–
CCOC(=O)c1c(NC(=O)c2cc(-c3ccc(Cl)cc3)on2)sc2c1CCCC2,0.147% (inactive),–
COC(=O)c1ccc2nc(C3CCCCC3)c(Cc3cccc(F)c3)n2c1,-13.5% (inactive),–
COCCn1c(SCC(=O)Nc2ccc(F)cc2F)nc2c(c1=O)SCC2,1.65% (inactive),–
CC(C)(C)c1ccc(OCC(=O)N2CCC(c3nc4ccccc4s3)CC2)cc1,0.0567% (inactive),–
CCOc1ccc(CCN2C(=S)N([C@@H](CC(C)C)CN3CCC[C@@H]3CN3C(=S)NC[C@@H]3Cc3ccc(O)cc3)C[C@@H]2CC(C)C)cc1,-1.86% (inactive),–
COc1ccccc1-c1nnc(-c2ccc(F)cc2)o1,-0.414% (inactive),–
CCOC(=O)N1CCC(NC(=O)CCc2cn(C)c3ccccc23)CC1,-26.7% (inactive),–
O=C(NCCCN1CCOCC1)c1cnn2c(-c3ccccc3)cc(-c3ccccc3)nc12,–,15.8 µM (active)
COc1cc([N+](=O)[O-])ccc1NC(=O)CN1CCCC1,-1.92% (inactive),–
CC(C)CCOc1ccc(C(=O)Nc2cc(S(=O)(=O)N3CCOCC3)ccc2N2CCOCC2)cc1,0.109% (inactive),–
COc1ccc(CCNC(=O)Cc2ccc(C)cc2)cc1OC,-6.51% (inactive),–
C[C@@H]1CN([C@@H](C)CO)C(=O)CCCn2nncc2CO[C@H]1CN(C)C(=O)Nc1ccc(C(F)(F)F)cc1,-2.86% (inactive),–
Fc1cc(F)c2nc(Nc3nc4c(F)cccc4s3)sc2c1,–,3.55 µM (active)
O=C(c1cc(C2CCCCN2S(=O)(=O)c2ccccc2)on1)N1CCOCC1 (stereo not drawn),-0.363% (inactive),–
CCOc1ccc(NC(=O)N(CCC(C)C)C(C)c2ccco2)cc1 (stereo not drawn),–,28.2 µM (active)

SMILES,"activity change, negative = active",Potency
CCCc1nc2sc3c(c2c(=O)n1NC(=O)CCCl)CCCC3,1.41% (inactive),–
CN(Cc1ccccc1F)c1cc2c(c3c1ccn3C)C1CCC2O1 (stereo not drawn),-8.78% (inactive),–
COc1ccc(Cn2c(C)c(C)c(C#N)c2NC(=O)Nc2ccc(F)cc2)cc1,1.75% (inactive),–
CC(=O)Nc1cccc(C(=O)OCC(=O)c2ccc3c(c2)OCO3)c1,–,12.6 µM (active)
CCCS(=O)(=O)NC(=O)C1(C)CCCN(C(=O)c2ccnc(Cl)c2)C1 (stereo not drawn),0.891% (inactive),–
Cc1ccc(-c2ccnc3nc(Sc4ncc(C(F)(F)F)cc4Cl)nn23)cc1,–,7.08 µM (active)
O=S1(=O)CC(N2CCC(Cc3ccccc3)CC2)CN1Cc1ccccc1 (stereo not drawn),-0.381% (inactive),–
COc1ccc(C(C#N)=C2C=CC(=NO)c3ccccc32)cc1,1.66% (inactive),–
CC(=O)Oc1ccc(-c2nc3c(C)cccc3c(=O)o2)cc1,-2.1% (inactive),–
O=C(COc1ncnc2ccccc12)NC(=O)NCc1ccccc1,-0.394% (inactive),–
CCOC(=O)c1c(-c2ccc(OC)cc2)oc2ccc(OCc3ccc(C(=O)OC)cc3)cc12,3.62% (inactive),–
COC(=O)Cn1c2ccc(C)cc2c2nc(C)sc21,0.6% (inactive),–
COC(=O)C1(C(=O)OC)C[C@H](c2ccccc2)N(Cc2ccccc2OC)[C@@H]1c1ccccc1,-5.6% (inactive),–
COc1ccc(-c2nc(SCC(=O)N3CCOCC3)n[nH]2)cc1,–,15.8 µM (active)
CC(C)c1cc(C(N)=O)c(NC(=O)c2cccc(COc3ccc(Br)cc3)c2)s1,–,25.1 µM (active)
COCCNc1nc(Nc2ccccc2Cl)c2sc(-c3ccccc3)cc2n1,4.75% (inactive),–
COC(=O)[C@]12CCCCC=C1N(CCC1=CCCCC1)C(=O)[C@H](CC(=O)N1CCSCC1)C2,3.9% (inactive),–
COc1ccc(CCNC(=O)COC(=O)c2cnc(Cl)c(Cl)c2)cc1,-4.01% (inactive),–
O=C(Cn1c(-c2ccccn2)nc2ccccc21)NCCN1CCOCC1,–,28.2 µM (active)
CC1(C(=O)Nc2ccccc2Br)CCN1C(=O)CC1CC1 (stereo not drawn),-0.604% (inactive),–
Cc1cccc(C(=O)Nc2ccc3c(c2)C(=O)N(CC(C)C)C3=O)c1,4.1% (inactive),–
Clc1cccc[n+]1CCCC[n+]1ccccc1Cl,-3.17% (inactive),–
CC1(C(=O)NCc2ccc(F)c(F)c2)Cc2c(-c3ccc4c(c3)OCO4)ccnc2O1 (stereo not drawn),5.31% (inactive),–
CCCCN1C(=O)C(CC(=O)NCc2cccs2)CC(C(=O)N2CCCCCC2)=C1C (stereo not drawn),2.09% (inactive),–
O=C(NNc1nc(N2CCCC2)nc(N2CCCC2)n1)c1ccccc1,0.913% (inactive),–
CCn1c2ccccc2c2cc(NC(=O)C/C(C)=N/NC(=O)c3ccccc3N)ccc21,–,14.1 µM (active)
